From PubChem BioAssay AID1159580 (chemical genetic matrix, 2015)
In all, about 5,500 compounds went through this assay and about 2,000 (36%) were called active. Inconclusive results (about 18%) are left out. Cut-off read from the data, not from the text of the source: active = normalized growth mostly below about 0.91 (no sharp cut-off); inconclusive = no clear call, values can overlap the other calls; inactive = mostly above about 0.92. Some of the results follow.

Assay: chemical genetic growth profiling, strain panel (AID 1159580);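 note: tested at 20 µM; growth read once vehicle control cultures reached saturation at 30 °C; 1 = growth at the plate median or of vehicle wells; lower values mean less growth of the strain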
Details: growth OD

Measured: normalized growth

Cc1cc(=O)c2c(O)c(C)c(O)cc2o1
inactive: S. cerevisiae deletion strains, locus YAL021C, strain ccr4, stronger effect = lower value 1 | S. cerevisiae deletion strains, locus YAL026C, strain drs2, stronger effect = lower value 1.04 | S. cerevisiae deletion strains, locus YAL030W, strain snc1, stronger effect = lower value 1.02 | S. cerevisiae deletion strains, locus YBL061C, strain skt5, stronger effect = lower value 1.02 | S. cerevisiae deletion strains, locus YBR009C, strain hhf1, stronger effect = lower value 1.01 | S. cerevisiae deletion strains, locus YBR021W, strain FUR4, stronger effect = lower value 0.91 | S. cerevisiae deletion strains, locus YBR023C, strain chs3, stronger effect = lower value 1.03 | S. cerevisiae deletion strains, locus YBR171W, strain sec66, stronger effect = lower value 1.03 | S. cerevisiae deletion strains, locus YBR229C, strain ROT2, stronger effect = lower value 1.02 | S. cerevisiae deletion strains, locus YBR231C, strain swc5, stronger effect = lower value 1.02 | S. cerevisiae deletion strains, locus YBR279W, strain paf1, stronger effect = lower value 1.01 | S. cerevisiae deletion strains, locus YCL011C, strain gbp2, stronger effect = lower value 1.04 | S. cerevisiae deletion strains, locus YCL016C, strain dcc1, stronger effect = lower value 1.01 | S. cerevisiae deletion strains, locus YCL029C, strain bik1, stronger effect = lower value 0.975 | S. cerevisiae deletion strains, locus YCL069W, strain vba3, stronger effect = lower value 1.02 | S. cerevisiae deletion strains, locus YCR088W, strain abp1, stronger effect = lower value 1.02 | S. cerevisiae deletion strains, locus YDL005C, strain med2, stronger effect = lower value 1.02 | S. cerevisiae deletion strains, locus YDL035C, strain GPR1, stronger effect = lower value 0.978 | S. cerevisiae deletion strains, locus YDL040C, strain nat1, stronger effect = lower value 1.01 | S. cerevisiae deletion strains, locus YDL074C, strain BRE1, stronger effect = lower value 0.973 | S. cerevisiae deletion strains, locus YDL101C, strain DUN1, stronger effect = lower value 0.991 | S. cerevisiae deletion strains, locus YDL134C, strain PPH21, stronger effect = lower value 0.983 | S. cerevisiae deletion strains, locus YDL185W, strain tfp1, stronger effect = lower value 0.983 | S. cerevisiae deletion strains, locus YDL192W, strain arf1, stronger effect = lower value 0.954 | S. cerevisiae deletion strains, locus YDR001C, strain nth1, stronger effect = lower value 1.02 | S. cerevisiae deletion strains, locus YDR069C, strain doa4, stronger effect = lower value 1.02 | S. cerevisiae deletion strains, locus YDR101C, strain arx1, stronger effect = lower value 0.957 | S. cerevisiae deletion strains, locus YDR137W, strain rgp1, stronger effect = lower value 1.03 | S. cerevisiae deletion strains, locus YDR159W, strain sac3, stronger effect = lower value 1.03 | S. cerevisiae deletion strains, locus YDR162C, strain NBP2, stronger effect = lower value 0.922 | S. cerevisiae deletion strains, locus YDR195W, strain ref2 1.01 | S. cerevisiae deletion strains, locus YDR297W, strain sur2, stronger effect = lower value 1.01 | S. cerevisiae deletion strains, locus YDR318W, strain mcm21, stronger effect = lower value 0.95 | S. cerevisiae deletion strains, locus YDR334W, strain swr1, stronger effect = lower value 1.01 | S. cerevisiae deletion strains, locus YDR335W, strain msn5, stronger effect = lower value 1.04 | S. cerevisiae deletion strains, locus YDR388W, stronger effect = lower value 0.988 | S. cerevisiae deletion strains, locus YDR392W, strain spt3, stronger effect = lower value 1.04 | S. cerevisiae deletion strains, locus YDR502C, strain sam2, stronger effect = lower value 0.935 | S. cerevisiae deletion strains, locus YEL003W, strain gim4, stronger effect = lower value 1.02 | S. cerevisiae deletion strains, locus YEL037C, strain rad23, stronger effect = lower value 1.03 | S. cerevisiae deletion strains, locus YEL061C, strain CIN8 (second series), stronger effect = lower value 1.01 | S. cerevisiae deletion strains, locus YEL061C, strain CIN8, stronger effect = lower value 1 | S. cerevisiae deletion strains, locus YER015W, strain faa2, stronger effect = lower value 1.02 | S. cerevisiae deletion strains, locus YER016W, strain bim1, stronger effect = lower value 1.01 | S. cerevisiae deletion strains, locus YER110C, stronger effect = lower value 0.96 | S. cerevisiae deletion strains, locus YER111C, strain swi4, stronger effect = lower value 1.03 | S. cerevisiae deletion strains, locus YER155C, strain BEM2 (second series), stronger effect = lower value 1.04 | S. cerevisiae deletion strains, locus YER155C, strain BEM2, stronger effect = lower value 1.02 | S. cerevisiae deletion strains, locus YER167W, strain BCK2, stronger effect = lower value 1.01 | S. cerevisiae deletion strains, locus YFR010W, strain ubp6, stronger effect = lower value 1.04 | S. cerevisiae deletion strains, locus YGL078C, strain dbp3, stronger effect = lower value 0.949 | S. cerevisiae deletion strains, locus YGL086W, strain mad1, stronger effect = lower value 0.967 | S. cerevisiae deletion strains, locus YGL167C, strain pmr1, stronger effect = lower value 1.03 | S. cerevisiae deletion strains, locus YGL173C, strain kem1, stronger effect = lower value 1.02 | S. cerevisiae deletion strains, locus YGL227W, strain vid30, stronger effect = lower value 1.02 | S. cerevisiae deletion strains, locus YGL240W, strain doc1, stronger effect = lower value 1.01 | S. cerevisiae deletion strains, locus YGL248W, strain PDE1, stronger effect = lower value 0.997 | S. cerevisiae deletion strains, locus YGL253W, strain hxk2, stronger effect = lower value 1.02 | S. cerevisiae deletion strains, locus YGR078C, strain PAC10, stronger effect = lower value 0.963 | S. cerevisiae deletion strains, locus YGR135W, strain pre9, stronger effect = lower value 0.932 | S. cerevisiae deletion strains, locus YGR252W, strain gcn5, stronger effect = lower value 0.815 | S. cerevisiae deletion strains, locus YHR013C, strain ard1, stronger effect = lower value 1.07 | S. cerevisiae deletion strains, locus YHR027C, strain rpn1, stronger effect = lower value 1.03 | S. cerevisiae deletion strains, locus YHR079C, strain IRE1 (second series), stronger effect = lower value 0.978 | S. cerevisiae deletion strains, locus YHR094C, strain hxt1, stronger effect = lower value 0.984 | S. cerevisiae deletion strains, locus YHR129C, strain ARP1, stronger effect = lower value 1 | S. cerevisiae deletion strains, locus YHR142W, strain chs7, stronger effect = lower value 1.04 | S. cerevisiae deletion strains, locus YHR200W, strain rpn10, stronger effect = lower value 0.958 | S. cerevisiae deletion strains, locus YIL066C, strain RNR3, stronger effect = lower value 1.02 | S. cerevisiae deletion strains, locus YIL073C, strain SPO22, stronger effect = lower value 0.999 | S. cerevisiae deletion strains, locus YIL125W, strain kgd1, stronger effect = lower value 0.986 | S. cerevisiae deletion strains, locus YIR030C, strain dcg1, stronger effect = lower value 0.99 | S. cerevisiae deletion strains, locus YJL092W, strain hpr5, stronger effect = lower value 1.02 | S. cerevisiae deletion strains, locus YJL095W, strain BCK1 (second series), stronger effect = lower value 1.02 | S. cerevisiae deletion strains, locus YJL095W, strain BCK1, stronger effect = lower value 0.934 | S. cerevisiae deletion strains, locus YJL115W, strain asf1, stronger effect = lower value 1.03 | S. cerevisiae deletion strains, locus YJL129C, strain trk1, stronger effect = lower value 1.01 | S. cerevisiae deletion strains, locus YJL134W, strain LCB3, stronger effect = lower value 1.01 | S. cerevisiae deletion strains, locus YJL154C, strain vps35, stronger effect = lower value 1.03 | S. cerevisiae deletion strains, locus YJL164C, strain tpk1, stronger effect = lower value 1.01 | S. cerevisiae deletion strains, locus YJL166W, strain qcr8, stronger effect = lower value 1.01 | S. cerevisiae deletion strains, locus YJL168C, strain set2, stronger effect = lower value 0.994 | S. cerevisiae deletion strains, locus YJL187C, strain SWE1 (second series), stronger effect = lower value 0.971 | S. cerevisiae deletion strains, locus YJL187C, strain SWE1, stronger effect = lower value 1 | S. cerevisiae deletion strains, locus YJR043C, strain POL32, stronger effect = lower value 0.992 | S. cerevisiae deletion strains, locus YKL009W, strain mrt4, stronger effect = lower value 0.961 | S. cerevisiae deletion strains, locus YKL068W, stronger effect = lower value 1 | S. cerevisiae deletion strains, locus YKL085W, strain MDH1 (second series), stronger effect = lower value 0.996 | S. cerevisiae deletion strains, locus YKL085W, strain MDH1, stronger effect = lower value 0.996 | S. cerevisiae deletion strains, locus YKL160W, strain elf1, stronger effect = lower value 1.02 | S. cerevisiae deletion strains, locus YKR026C, strain gcn3, stronger effect = lower value 1.02 | S. cerevisiae deletion strains, locus YKR091W, strain srl3, stronger effect = lower value 1.02 | S. cerevisiae deletion strains, locus YLL001W, strain dnm1, stronger effect = lower value 1.02 | S. cerevisiae deletion strains, locus YLL026W, stronger effect = lower value 1.01 | S. cerevisiae deletion strains, locus YLL041C, strain sdh2, stronger effect = lower value 1.02 | S. cerevisiae deletion strains, locus YLR027C, strain aat2, stronger effect = lower value 1 | S. cerevisiae deletion strains, locus YLR039C, strain RIC1, stronger effect = lower value 1.1 | S. cerevisiae deletion strains, locus YLR058C, strain SHM2, stronger effect = lower value 0.978 | S. cerevisiae deletion strains, locus YLR102C, strain apc9, stronger effect = lower value 0.976 | S. cerevisiae deletion strains, locus YLR221C, strain rsa3, stronger effect = lower value 1.01 | S. cerevisiae deletion strains, locus YLR258W, strain gsy2, stronger effect = lower value 1.01 | S. cerevisiae deletion strains, locus YLR262C, strain YPT6 (second series), stronger effect = lower value 1.01 | S. cerevisiae deletion strains, locus YLR262C, strain YPT6, stronger effect = lower value 1.12 | S. cerevisiae deletion strains, locus YLR268W, strain sec22, stronger effect = lower value 0.957 | S. cerevisiae deletion strains, locus YLR320W, strain mms22, stronger effect = lower value 1.04 | S. cerevisiae deletion strains, locus YLR330W, strain CHS5, stronger effect = lower value 0.998 | S. cerevisiae deletion strains, locus YLR342W, strain FKS1, stronger effect = lower value 1.01 | S. cerevisiae deletion strains, locus YLR357W, strain rsc2, stronger effect = lower value 1.02 | S. cerevisiae deletion strains, locus YLR370C, strain arc18, stronger effect = lower value 1.04 | S. cerevisiae deletion strains, locus YLR371W, strain rom2, stronger effect = lower value 0.954 | S. cerevisiae deletion strains, locus YLR384C, strain iki3, stronger effect = lower value 1.01 | S. cerevisiae deletion strains, locus YLR418C, strain cdc73, stronger effect = lower value 0.854 | S. cerevisiae deletion strains, locus YML016C, strain PPZ1, stronger effect = lower value 1.01 | S. cerevisiae deletion strains, locus YML032C, strain rad52, stronger effect = lower value 0.929 | S. cerevisiae deletion strains, locus YML120C, strain ndi1, stronger effect = lower value 1.02 | S. cerevisiae deletion strains, locus YML124C, strain tub3, stronger effect = lower value 0.99 | S. cerevisiae deletion strains, locus YMR058W, strain fet3, stronger effect = lower value 1.03 | S. cerevisiae deletion strains, locus YMR078C, strain ctf18, stronger effect = lower value 0.983 | S. cerevisiae deletion strains, locus YMR125W, strain sto1, stronger effect = lower value 0.989 | S. cerevisiae deletion strains, locus YMR129W, stronger effect = lower value 1.02 | S. cerevisiae deletion strains, locus YMR205C, strain PFK2, stronger effect = lower value 1.01 | S. cerevisiae deletion strains, locus YMR223W, strain ubp8, stronger effect = lower value 0.963 | S. cerevisiae deletion strains, locus YMR231W, strain pep5, stronger effect = lower value 1.02 | S. cerevisiae deletion strains, locus YMR307W, strain GAS1, stronger effect = lower value 0.989 | S. cerevisiae deletion strains, locus YNL067W, strain RPL9B, stronger effect = lower value 0.971 | S. cerevisiae deletion strains, locus YNL071W, strain lat1, stronger effect = lower value 1.02 | S. cerevisiae deletion strains, locus YNL128W, strain TEP1, stronger effect = lower value 0.993 | S. cerevisiae deletion strains, locus YNL209W, strain ssb2, stronger effect = lower value 1.02 | S. cerevisiae deletion strains, locus YNL233W, strain BNI4, stronger effect = lower value 0.956 | S. cerevisiae deletion strains, locus YNL248C, strain rpa49, stronger effect = lower value 1.01 | S. cerevisiae deletion strains, locus YNL250W, strain rad50, stronger effect = lower value 0.967 | S. cerevisiae deletion strains, locus YNL271C, strain bni1, stronger effect = lower value 0.993 | S. cerevisiae deletion strains, locus YNL298W, strain CLA4, stronger effect = lower value 0.969 | S. cerevisiae deletion strains, locus YNL307C, strain MCK1, stronger effect = lower value 0.971 | S. cerevisiae deletion strains, locus YNL322C, strain KRE1 (second series), stronger effect = lower value 1.02 | S. cerevisiae deletion strains, locus YNL322C, strain KRE1, stronger effect = lower value 0.994 | S. cerevisiae deletion strains, locus YNR049C, strain mso1, stronger effect = lower value 1.01 | S. cerevisiae deletion strains, locus YNR052C, strain pop2, stronger effect = lower value 0.987 | S. cerevisiae deletion strains, locus YOL006C, strain TOP1, stronger effect = lower value 0.946 | S. cerevisiae deletion strains, locus YOL012C, strain htz1 1.07 | S. cerevisiae deletion strains, locus YOL147C, strain pex11, stronger effect = lower value 0.966 | S. cerevisiae deletion strains, locus YOR001W, strain rrp6, stronger effect = lower value 1.03 | S. cerevisiae deletion strains, locus YOR061W, strain CKA2, stronger effect = lower value 1.02 | S. cerevisiae deletion strains, locus YOR069W, strain VPS5, stronger effect = lower value 1 | S. cerevisiae deletion strains, locus YOR070C, strain gyp1, stronger effect = lower value 1.02 | S. cerevisiae deletion strains, locus YOR080W, strain dia2, stronger effect = lower value 1.02 | S. cerevisiae deletion strains, locus YOR083W, strain WHI5, stronger effect = lower value 1.01 | S. cerevisiae deletion strains, locus YOR106W, strain vam3, stronger effect = lower value 1.02 | S. cerevisiae deletion strains, locus YOR136W, strain idh2, stronger effect = lower value 0.949 | S. cerevisiae deletion strains, locus YOR144C, strain elg1, stronger effect = lower value 0.988 | S. cerevisiae deletion strains, locus YOR184W, strain ser1, stronger effect = lower value 0.986 | S. cerevisiae deletion strains, locus YOR265W, strain rbl2, stronger effect = lower value 1.01 | S. cerevisiae deletion strains, locus YOR270C, strain vph1, stronger effect = lower value 1.07 | S. cerevisiae deletion strains, locus YOR290C, strain snf2, stronger effect = lower value 1.03 | S. cerevisiae deletion strains, locus YOR316C, strain cot1, stronger effect = lower value 0.983 | S. cerevisiae deletion strains, locus YPL051W, strain arl3, stronger effect = lower value 1.02 | S. cerevisiae deletion strains, locus YPL078C, strain atp4, stronger effect = lower value 1.03 | S. cerevisiae deletion strains, locus YPL106C, strain sse1, stronger effect = lower value 1.03 | S. cerevisiae deletion strains, locus YPL240C, strain hsp82, stronger effect = lower value 1.01 | S. cerevisiae deletion strains, locus YPL241C, strain CIN2, stronger effect = lower value 0.997 | S. cerevisiae deletion strains, locus YPR119W, strain clb2, stronger effect = lower value 0.99 | S. cerevisiae deletion strains, locus YPR141C, strain kar3, stronger effect = lower value 1.01 | S. cerevisiae deletion strains, locus YPR167C, strain met16, stronger effect = lower value 0.957 | S. cerevisiae deletion strains, strain wtn01, stronger effect = lower value 0.97 | S. cerevisiae strains, strain wild type, stronger effect = lower value 1.02
active: S. cerevisiae deletion strains, locus YKR001C, strain vps1, stronger effect = lower value 0.888 | S. cerevisiae deletion strains, locus YPR163C, strain tif3, stronger effect = lower value 0.866
